Screening results (PubChem BioAssay)
Compounds with a hit are over-represented: about 2.5% of the library has one in this group of screens.
Cruzain inh noDet: cruzain (T. cruzi) inhibition without detergent. P25779. purified cruzain, Z-FR-AMC fluorescence, no detergent. Potency, µM, usual class: inhibitors. hit rate 2.3% among 200,000. AID 1476; further: nearly all actives have a fitted effect of over 40% in size
Target sequence (P25779 123-467 limits assumed): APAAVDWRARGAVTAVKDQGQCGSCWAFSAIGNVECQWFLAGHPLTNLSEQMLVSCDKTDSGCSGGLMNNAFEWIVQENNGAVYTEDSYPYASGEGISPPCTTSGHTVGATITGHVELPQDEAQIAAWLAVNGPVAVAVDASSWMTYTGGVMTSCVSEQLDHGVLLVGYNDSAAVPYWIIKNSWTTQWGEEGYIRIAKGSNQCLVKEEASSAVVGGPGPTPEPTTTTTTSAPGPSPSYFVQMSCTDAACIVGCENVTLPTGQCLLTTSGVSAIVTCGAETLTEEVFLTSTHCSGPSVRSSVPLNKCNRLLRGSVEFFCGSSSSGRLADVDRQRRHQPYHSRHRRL
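Purified cruzain at 1.5 nM, pre-incubated 15 min with compound at room temperature in 100 mM sodium acetate pH 5.5, 5 mM DTT, 0.00005% Triton X-100. Reaction started with 2 uM Z-FR-AMC; AMC fluorescence increase over 60 s gives rate.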
Cruzain Triton: cruzain (T. cruzi) inhibition with detergent; purified cruzain, Z-FR-AMC fluorescence, 0.01% Triton; Potency, µM, usual class: inhibitors; hit rate 0.43% among 200,000; AID 1478; further: nearly all actives have a fitted effect of over 40% in size
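Enzyme 1.5 nM, Z-FR-AMC 2 uM, NaOAc 100 mM pH 5.5, DTT 5 mM, Triton X-100 0.01%; 15 min RT compound preincubation; kinetic ex360/em450, 60 s delta.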
Each line names hits and unclear results; the compound was inactive in the other large screens; ! = a repeat was not active. The call rests on the fitted dose curve; in most records, active means well fitted curve in the direction sought with a large enough effect; inconclusive means small, poorly fitted or top-dose-only effect, or another doubt; inactive means no such curve, though single readings can be large; an effect the other way counts as inactive or inconclusive.

O=C(Nc1cccc2cccc(NC(=O)c3ccco3)c12)c1ccco1	Cruzain inh noDet 25µM
CSc1ccc(/C=c2\s/c(=C\C(=O)C(C)(C)C)n(CC(=O)NCCC3=CCCCC3)c2=O)cc1	Cruzain inh noDet 3.2µM
O=C1C2=C(Nc3cc([N+](=O)[O-])ccc3N2)O[C@@H]1c1c[nH]c2ccc(COc3ccccc3)cc12	none
COC(=O)c1ccc(Sc2ccc(C)cc2)c(N)c1	none
COc1cccc(CN2c3ccccc3-c3nc(SCC(=O)Nc4ccccc4Cl)ncc3S2(=O)=O)c1	Cruzain inh noDet 16µM
CC1=C(/C=C/C(C)=C/C=C/C(C)=C/C(=O)Nc2ccc(O)cc2)C(C)(C)CCC1	Cruzain inh noDet 16µM!
CCn1c(C)cc(/C=C2/NC(=O)N(Cc3ccccc3F)C2=O)c1C	Cruzain inh noDet inconclusive
COc1ccccc1N/C(N)=N/c1nc(CSc2ccc(C)cc2)cc(=O)[nH]1	Cruzain inh noDet inconclusive
O=C(O)COc1cccc(-c2ocnc2-c2nc(-c3ccccc3)c(-c3ccccc3)o2)c1	Cruzain inh noDet 7.94µM
C=CCn1c(=NC(=O)c2ccc(S(=O)(=O)N3CCc4ccccc4C3)cc2)sc2cc(S(N)(=O)=O)ccc21	none
Cc1ccccc1CNCCSc1nnnn1-c1ccccc1	none
Cc1ccc(S(=O)(=O)c2nc(C)oc2NCc2ccccc2)cc1	Cruzain inh noDet 20µM, Cruzain Triton 20µM
Cc1ccc(CCNC(=O)c2ccc3c(c2)N(Cc2cccc(C)c2)C(=O)c2ccccc2S3(=O)=O)cc1	Cruzain inh noDet inconclusive
O=C(c1cccs1)N1CCCc2cc(NS(=O)(=O)c3cc(F)ccc3F)ccc21	none
O=C1OCC2=C1C(c1ccc(F)cc1)Sc1ccccc1N2 (centres undefined)	none
O=C(Nc1ccc2nc(SCC(=O)N3CCCc4ccccc43)sc2c1)c1cccc(Cl)c1	Cruzain inh noDet 6.3µM
COc1ccc(C(=O)NC2c3ccccc3-c3ccccc32)cc1	Cruzain inh noDet 20µM
CCc1c(C)c2cc(Cl)c(O)c(CN3CCCCC3)c2oc1=O	Cruzain inh noDet inconclusive, Cruzain Triton 32µM
CCSc1nnc(NC(=O)CSc2nc3c(c(=O)n2-c2ccccc2OC)SCC3)s1	Cruzain Triton 28µM
Cc1cc(/C=C2/NC(=O)N(Cc3ccccc3F)C2=O)c(C)n1C(C)C	Cruzain inh noDet 25µM
COC(=O)c1oc2ccc(Br)cc2c1NC(=O)c1ccccc1	Cruzain inh noDet 12.6µM
C=CCn1c(SCn2nnc3ccccc3c2=O)nc2scc(-c3cccs3)c2c1=O	Cruzain inh noDet 7.9µM
CC(=O)N1CCOc2cc(S(=O)(=O)Nc3c(C)cccc3C(C)C)c(Cl)cc21	none
Cc1cc(C)c(S(=O)(=O)N2CCN(c3ccc([N+](=O)[O-])c(-n4nc(C)cc4C)c3)CC2)c(C)c1	Cruzain inh noDet 20µM
CSCCC(NC(=O)c1cccc([N+](=O)[O-])c1)c1nc2ccccc2[nH]1 (centres undefined)	Cruzain inh noDet inconclusive
CCOC(=O)c1c(NC(=O)c2ccccc2N(C)S(=O)(=O)c2ccccc2)sc2c1CCCC2	Cruzain inh noDet 20µM
Cc1oc2ncnc(N3CCCCC3)c2c1C(=O)Nc1cccc(Cl)c1C	none
CC1=C(C(=O)Nc2cccnc2)C(c2cccc(O)c2)n2nc(SCc3ccccc3)nc2N1 (centres undefined)	Cruzain inh noDet inconclusive
C=CC(C1=CC(=O)C(OC)=C(OC)C1=O)c1ccccc1 (centres undefined)	none
Cc1ccc2cccc(S(=O)(=O)N3CCN(c4cccc(Cl)c4)CC3)c2n1	none
COC(=O)c1ccc(CSc2nc3scc(-c4cccs4)c3c(=O)[nH]2)o1	Cruzain inh noDet 16µM
O=C(N/N=C/c1cccc(F)c1)c1c(O)c2c([nH]c1=O)CCCC2	Cruzain inh noDet 20µM
Cc1ccc(CNC(=O)C2CCCN(c3nnc(-n4c(C)ccc4C)s3)C2)cc1 (centres undefined)	none
COc1cc2cc(c1Cl)N(C)C(=O)C[C@H](OC(=O)C(C)C)[C@]1(C)O[C@@H]1[C@@H](C)[C@H]1C[C@](O)(NC(=O)O1)[C@@H](OC)/C=C\C=C(\C)C2	Cruzain inh noDet inconclusive
CCOc1cc(CNC(=O)c2cc(-c3ccc(Cl)s3)nc3ccccc23)ccc1OC	none
O=C1CS(=O)(=O)C2(C(=O)Nc3ccccc32)N1c1cccc(Cl)c1 (centres undefined)	none
COc1ccc(-n2c(=O)c(-c3cccs3)nc3cnc(Nc4ccccc4)nc32)cc1	none
O=C1c2ccccc2C(=O)N1c1ccc(-c2nc3ccccc3o2)cc1	none
Nc1nonc1-c1nc2ccccc2n1CC(=O)N/N=C\c1ccc(-c2ccc(Cl)cc2)o1	Cruzain inh noDet 4µM
COc1ccccc1Nc1nc(-c2c(C)[nH]c3ccccc23)cs1	Cruzain inh noDet 25µM
CCN(CC)c1nc(SCC(=O)O)nc(N(CC)CC)n1	none
Cc1c(Cl)cccc1NC(=O)c1cc(-c2cccc(Cl)c2)on1	none
Cc1cc(C)c(S(=O)(=O)Nc2ccc3c4c(cccc24)CC3)c(C)c1	Cruzain inh noDet 20µM
CCOc1ccccc1NC(=S)NC(=O)CCCOc1ccc(Cl)cc1Cl	Cruzain inh noDet 20µM
O=C(CCn1c(=O)c2cccn2c2cccnc21)NCc1ccc(Cl)cc1	none
Cc1ccc(/C(N)=N/OC(=O)c2cc(-c3ccccc3)nc3ccccc23)cc1	none
CCc1ccc2c(CN3CCc4ccccc43)cc(=O)oc2c1	Cruzain inh noDet 32µM
Cc1cc(NC(=O)c2cccn2-c2nnc(N3CCCCC3)s2)ccc1Br	none
CCCc1nnc2n1N=C(c1ccc(OC)c(OC)c1)CS2	none
COc1cccc([C@@H]2Oc3ccc(OC)cc3C[C@H]2OC(=O)NS(=O)(=O)c2ccc(C)cc2)c1	none
O=C(CSc1ncc2c(n1)-c1cc(Cl)ccc1N(Cc1ccccc1F)S2(=O)=O)Nc1cccc(C(F)(F)F)c1	Cruzain inh noDet 15.8µM
COc1cc(OC)c2c(-c3cccc(-c4ccc(O)cc4)c3)cc(=O)oc2c1	Cruzain inh noDet inconclusive
CCOC(=O)c1sc(Nc2nc3c(OC)cccc3s2)cc1C	none
CCNc1ncc2nc(-c3ccc(F)cc3)c(=O)n(C[C@H]3CCCO3)c2n1	none
Cc1sc(NC(=O)c2cccc([N+](=O)[O-])c2)c(C(N)=O)c1-c1ccc(C(C)(C)C)cc1	Cruzain inh noDet 13µM
CCOC(=O)c1c(NC(=O)c2ccc(S(=O)(=O)N(CC(C)C)CC(C)C)cc2)sc2c1CCN(C(=O)OCC)C2	none
CC(=O)Nc1cccc(-c2nnc(SCC(=O)c3cc([N+](=O)[O-])ccc3Cl)o2)c1	none
Cc1cccc(NC(=O)N2CCC3(CC2)Oc2ccccc2C(=O)N3Cc2ccccc2F)c1C	none
Cc1nn2c(=O)cc(COc3ccc(/C=C(\C#N)C(=O)Nc4ccc(F)cc4)cc3)nc2s1	none
Cc1ccc(NC(=O)CC2SC(=NCC3CCCO3)NC2=O)cc1Cl (centres undefined)	none
O=[N+]([O-])c1cccc(/C=N\Nc2ccc3ccccc3n2)c1O	none
O=C(O)c1cc(=O)[nH]c(SCc2ccccc2)n1	none
CCCn1cnc2c(SCC(=O)O)nc(N)nc21	none
CC1=C(C(=O)O)N2C(=O)C(NC(=O)C(N)c3ccccc3)C2SC1 (centres undefined)	none
O=[N+]([O-])c1cc(S(=O)(=O)N2CCCC2)ccc1N/N=C/c1cccnc1	none
CCOc1ccc(-c2c(C)nn3c(C)c(C(=O)NC(C)c4ccccc4)cnc23)cc1OCC (centres undefined)	Cruzain inh noDet inconclusive
O=C(/C=C\c1ccc2c(c1)OCO2)Nc1nnc(SCC(=O)OCc2ccccc2)s1	Cruzain inh noDet 5µM
COc1ccc(/C=N/NC(=O)c2nn(-c3ccc(C)c(C)c3)c(=O)c3ccccc23)cc1	none
Cc1nn(-c2ccccc2)c(N2CCCC2)c1/C=N/Nc1ccc(S(=O)(=O)Nc2ccccc2)cc1[N+](=O)[O-]	Cruzain inh noDet inconclusive
